Results as given in PubChem BioAssay AID2284154 (EPA ToxCast).
The source made the active and inactive calls. Rule for the calls: active = hit-call score of the fitted dose curve at least 0.9, where 1 is the maximum; inactive = score below 0.9.

biological target: Muscarinic acetylcholine receptor M3 (Homo sapiens) (UniProt P20309); test: ERF_FR_GPCR_hCHRM3: Eurofins (ERF) G Protein-Coupled Receptor (GPCR) Radioligand Binding LeadHunter Assay for human Muscarinic Acetylcholine Receptor M3 Antagonism, conducted at France lab site
Sequence (P20309 whole entry, looked up): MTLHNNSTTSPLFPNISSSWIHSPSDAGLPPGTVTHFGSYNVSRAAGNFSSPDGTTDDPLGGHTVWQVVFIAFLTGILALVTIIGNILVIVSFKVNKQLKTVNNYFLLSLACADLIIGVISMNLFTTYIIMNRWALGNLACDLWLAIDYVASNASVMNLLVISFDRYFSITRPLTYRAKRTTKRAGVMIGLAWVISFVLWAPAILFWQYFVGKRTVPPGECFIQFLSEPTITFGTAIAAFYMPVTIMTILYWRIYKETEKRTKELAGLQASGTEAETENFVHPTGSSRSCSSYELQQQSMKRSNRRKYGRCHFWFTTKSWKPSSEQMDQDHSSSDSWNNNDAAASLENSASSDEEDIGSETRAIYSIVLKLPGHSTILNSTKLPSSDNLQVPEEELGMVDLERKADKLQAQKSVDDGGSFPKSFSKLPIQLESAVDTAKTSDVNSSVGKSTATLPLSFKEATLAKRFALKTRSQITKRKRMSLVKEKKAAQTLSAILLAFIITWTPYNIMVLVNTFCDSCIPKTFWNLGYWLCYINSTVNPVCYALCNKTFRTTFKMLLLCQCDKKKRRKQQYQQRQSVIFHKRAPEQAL
Method: ERF_FR_GPCR_hCHRM3 is a biochemical, single-readout assay that uses extracted gene-proteins in a cell-free assay. Measurements were taken 1 hour after chemical dosing in a 96-well plate. See M3 Human Acetylcholine (Muscarinic) GPCR Binding (Antagonist Radioligand) Assay, Cerep.ERF_FR_GPCR_hCHRM3 is an assay component calculated from the ERF_FR_GPCR_hCHRM3 assay. It is designed to measure radioligand binding using a type of binding reporter as detected by scintillation counting with radiometry technology.Data from the assay component ERF_FR_GPCR_hCHRM3 was analyzed at the assay endpoint, ERF_FR_GPCR_hCHRM3, in the positive analysis fitting direction relative to DMSO as the negative control and baseline of activity. Using a type of binding reporter, loss-of-signal activity can be used to understand changes in binding as they relate to gene CHRM3. To generalize the intended target to other relatable targets, this assay endpoint is annotated to the gpcr intended target family, where the subfamily is acetylcholine (Muscarinic).
Human cells are incubated for 60 minutes at room temprature with [3H]4-DAMP ligand (0.2 nM) and 4-Damp methiodide as control inhibitor.Test Sample Requirements: Minimum for 1) Screen: 60 ul of 10 mM stock -OR- 1 mg (pre-weighed) for 10 uM final testing. 2) Dose Response: 90 ul of 10 mM stock -OR- 1 mg (pre-weighed) for a top concentration at 10 uM.

SMILES | AC50
O=C(/C=C/c1ccc(O)cc1)CC(=O)/C=C/c1ccc(O)cc1 | 2.71 µM (active)
